Molecules are shown by their SMILES. Out of some 190,000 compounds screened, about 1,700 (0.89%) were called active.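 How the source made its calls: active means inhibition above the mean inhibition across all screened compounds plus 3 SD (cut at about 44% in these data); inactive means the rest.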 The sample as a whole holds a higher share of actives than the screen did.

The nature of this test: IL-6 driven STAT3 reporter inhibitors, primary screen, U3A cells, luciferase, luminescence, MLSCN library (AID 862).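 Further: 0% = DMSO only wells and 100% = 100 µM nifuroxazide control wells.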 Particulars: IL-6 STAT3-luciferase reporter, at 5.5 µM, stronger effect = higher value, host cell line lacks STAT1.
As to `O=C(Nc1nc(-c2ccc3c(c2)OCO3)cs1)c1ccncc1`, the inhibition was 64.6% (active). With `CCOc1ccc(Nc2nc(Cl)nc(N3CCN(c4ccc(OC)cc4)CC3)n2)cc1` the figure was -0.7% (inactive); with `COc1ccc(-n2ncc3c(N4CCCc5ccccc54)ncnc32)cc1`, 30.9% (inactive). As for `FC(F)(F)c1cccc(Nc2ncnc3ccccc23)c1`, the inhibition was 16.5% (inactive). The same measure for `CC(C)Cn1c(N)c(C(=O)NCc2cccs2)c2nc3ccccc3nc21`: -8.7% (inactive).

For the molecule `Cc1cccc(-n2c(Cc3cc(=O)[nH]c(=O)[nH]3)nnc2SCC(=O)Nc2cccc(C(F)(F)F)c2)c1`, the inhibition was 2% (inactive). With `O=[N+]([O-])c1ccc2oc(-c3cccc(O)c3)nc2c1` the figure was 1.8% (inactive); with `O=C(c1cc(=O)c2ccccc2o1)N1CCN(c2ccccc2)CC1`, 4.4% (inactive). The same measure for `CC(=O)c1sc(NC(=O)c2ccc(C)cc2)nc1C`: 33.2% (inactive); for `O=C(COC(=O)c1ccc(O)cc1)Nc1nccs1`: -5.6% (inactive). With `Nc1ncc(-c2cc3ccccc3oc2=O)s1` the figure was 14.8% (inactive); with `CCOc1cc(/C=C(/C#N)c2ccc(Cl)cc2)cc(Cl)c1OCC(=O)O`, 63.3% (active).

For `S=c1nc(C23CC4CC(CC(C4)C2)C3)nc2sccn12`, the inhibition was 10% (inactive). For the molecule `Cn1c(CNC(=O)C(C)(C)C)nc2ccccc21`, the inhibition was 15.4% (inactive). For `O=c1[nH]c(CCl)nc2cc(-c3ccc(Cl)cc3)sc12`, the inhibition is 51.2% (active). With `Oc1ccccc1C=NC1CCCCC1N=Cc1ccccc1O` (stereo unspecified) the figure was 5.7% (inactive); with `COc1ccc(/C(=N\O)c2nccc3cc(OC)c(OC)cc23)cc1OC`, -1.8% (inactive). Turning to `CCc1cc2c(NC3CCCC3)ncnc2s1`, the inhibition was 13% (inactive). As for `CCN1/C(=C\c2ccc3ccccc3[n+]2CC)Sc2cc(C)ccc21`, the inhibition was 84.8% (active). Turning to `CC1CCCCC1NC(=O)CO/N=C/c1ccc(OC(F)F)cc1` (stereo unspecified), the inhibition is -1.1% (inactive). Turning to `N=C(N)SCc1cccc2ccccc12`, the inhibition was 47.8% (active). As to `COc1ccccc1CNC(=O)CCn1c(=O)sc2ccccc21`, the inhibition was -0.6% (inactive).

`COc1ccc(N2C(=O)C(O)C2c2ccc(C)cc2)cc1` (stereo unspecified): the inhibition was -18.4% (inactive). The same measure for `[O-][n+]1c2c(nn1-c1ccc(Cl)c(Cl)c1)-c1nonc1CC2`: 5.8% (inactive); for `CC(C)c1nc(-c2ccccn2)no1`: -0.3% (inactive); for `c1ccc(Cc2cc[n+](Cc3ccccc3)cc2)cc1`: 10.2% (inactive). For `CCOC(=O)CNC(=O)/C(=C\c1ccc(F)cc1)NC(=O)c1ccccc1`, the inhibition is 1.9% (inactive). The same measure for `CC(C)c1csc(CN2CCC(CO)(Cc3ccccc3)CC2)n1`: 2.1% (inactive). Turning to `Cc1noc(C)c1/C=N/Nc1ccc2ccccc2n1`, the inhibition is -21.3% (inactive). Regarding `CCSc1nnc(NC(=O)c2ccc(C)cc2)s1`, the inhibition was 60.6% (active).

For `COc1cccc(-c2nc3cc(C)ccc3o2)c1`, the inhibition is 45% (active). The same measure for `Cc1ccc(-n2nc3cc(C)c(NC(=O)c4cccnc4)cc3n2)cc1`: 11.8% (inactive). Regarding `COc1ccc(-c2csc(Nc3ccccn3)n2)cc1`, the inhibition is 51.5% (active). With `COc1cccc(NC(=O)Cn2c3ccccc3c3nc4n(c(=O)c32)CCS4)c1` the figure was 12.7% (inactive); with `COc1ccc(C)cc1NC(=O)NCc1ccccn1`, 15% (inactive); with `CSC(=S)N/N=C/c1c[nH]c2ccccc12`, -10.1% (inactive). Consider `O=C(Nc1ccc(Cl)cn1)c1ccc2c(c1)OCCO2`, for which the inhibition is 70.2% (active). The same measure for `Nc1ccc(-c2nnc(-c3ccc(-c4ccccc4)cc3)o2)cc1`: -2.7% (inactive); for `Cc1ccc(NC(=O)CN(C)CC(=O)Nc2cccc(F)c2)cc1[N+](=O)[O-]`: 46.8% (active); for `C=CC[n+]1c(-c2ccc(C)cc2)csc1NNC(=O)Nc1ccccc1`: 46.3% (active).

As to `Cn1cc([N+](=O)[O-])c(C(=O)Nc2cnn(Cc3ccc(F)cc3)c2)n1`, the inhibition was 36.8% (inactive). For `Cc1[nH]c2ccccc2c1C(=O)COC(=O)c1c(-c2ccccc2)noc1C`, the inhibition is -1.9% (inactive). The same measure for `S=C(NN=C1CCN(Cc2ccccc2)CC1)NC1CCCCC1`: -0.1% (inactive). The same measure for `c1ccc(-c2cc(N3CCCCC3)c3ccccc3n2)cc1`: 9.3% (inactive); for `O=C(Nc1ccc2c(c1)OCCO2)c1ccncc1`: -8.8% (inactive); for `O=C(COC(=O)C1CC2C=CC1C2)Nc1ccccc1` (stereo unspecified): 1% (inactive). The same measure for `Cc1ccc2cc3cc(C(=O)N4CCCCCC4)oc3nc2c1`: 48.7% (active). Regarding `Cc1ccc(-c2cc(C(=O)N/N=C/C=C/c3ccco3)c3ccccc3n2)cc1C`, the inhibition is 46.8% (active). The same measure for `O=C(c1ccccc1)c1ccc(OCC(O)CN2CCCC2)cc1` (stereo unspecified): -2.9% (inactive); for `COc1ccc(-c2noc(-c3ccc(C)cc3)n2)cc1`: 11.2% (inactive); for `Cc1cc(F)ccc1S(=O)(=O)Nc1ncnc2scc(-c3ccc(F)cc3)c12`: -1.8% (inactive).

For `c1csc(-c2nc(-c3ccncc3)no2)c1`, the inhibition was 16.8% (inactive). With `Cc1csc(SCC(=O)Nc2sccc2C#N)n1` the figure was 44.3% (active); with `Brc1ccc2nc(N3CCCC3)sc2c1`, 30.3% (inactive); with `CCOC(=O)CNc1nc2ccccc2n2c(C)nnc12`, 24.4% (inactive). The same measure for `O=C(Nc1ccc2c(c1)OCCO2)c1ccc(Cl)c(S(=O)(=O)N2CCCCC2)c1`: 25.5% (inactive); for `CCCOC(=O)c1[nH]c2c(c1C)C(=O)CC(c1cc(OC)c(OC)c(OC)c1)C2` (stereo unspecified): 47.1% (active). With `CCS(=O)(=O)Nc1ccc(C2=NN(C(C)=O)C(c3cccs3)C2)cc1` (stereo unspecified) the figure was 6.9% (inactive); with `Cc1cccc(C)c1NC(=O)C1(N(C(=O)c2ccccn2)c2ccc(O)cc2)CCCCC1`, 0.2% (inactive); with `Cc1ccc(Cl)cc1NC(=O)C1CCN(S(C)(=O)=O)CC1`, -0.1% (inactive). As to `Cc1cc(=O)[nH]c(N/N=C/c2c(C)nn(-c3ccccc3Cl)c2Cl)n1`, the inhibition is 7.1% (inactive). As to `S=c1[nH]nc(/C=C/c2ccccc2)o1`, the inhibition is -4.3% (inactive). For the molecule `COc1ccc(-c2noc(-c3cccc(OC)c3OC)n2)cc1OC`, the inhibition is 9.5% (inactive). With `Cc1ccc(S(=O)(=O)Nc2ccc3ncccc3c2)cc1` the figure was 49.6% (active); with `Fc1ccc2[nH]c3c(N4CCN(Cc5ccc6c(c5)OCO6)CC4)ncnc3c2c1`, 65.5% (active); with `Cc1csc(=NC(=O)c2ccccc2)n1CCO`, 0.5% (inactive). `Cc1cc(=O)oc(C)c1C(=O)N1CCCCC1`: the inhibition was 6.3% (inactive).

Regarding `COc1ccc(-c2nn(C)c(=O)c3ccccc23)cc1NC(=O)COc1ccccc1`, the inhibition was 38.1% (inactive). With `Cc1ccc(O)c(-c2cc(C(=O)NCc3ccccc3)[nH]n2)c1` the figure was -0.7% (inactive); with `O=C1CCCC(O)=C1N=Nc1ccc2ncsc2c1`, -0.2% (inactive); with `c1coc(CNc2ncnc3ccccc23)c1`, 61.2% (active).

As to `CCC(=O)Oc1cccc(C(=O)Nc2ccc(-c3nnc(-c4ccco4)o3)cc2)c1`, the inhibition was 11.2% (inactive). With `COC(=O)CSc1ncnc2c1cnn2-c1ccc(C)cc1C` the figure was 23.1% (inactive). With `N#Cc1nc(Cc2ccccc2)oc1NCCc1ccccc1` the figure was -13.4% (inactive).

Take `COC(=O)CCNC(=O)c1ccc2[nH]c(C)c(C)c2c1`: the inhibition is 11% (inactive). As for `CCOc1ccc(NC(=O)CC2C(=O)N(c3ccccc3)C(=O)N2CCOC)cc1` (stereo unspecified), the inhibition is -0.8% (inactive). With `CCN(CC)c1ccc(/C=N/Nc2nc(C)cc(C)n2)c(O)c1` the figure was 16% (inactive). The same measure for `Cc1cc2nc(-c3ccc(NC(=O)c4cccnc4)cc3)oc2cc1C`: 7.8% (inactive); for `Cc1cc(C)cc(OCC(=O)Nc2ccc(S(=O)(=O)Nc3ccccn3)cc2)c1`: -0.1% (inactive). Take `CCc1c(C)nc2c(OC)cccc2c1Cl`: the inhibition is 3.4% (inactive).

For the molecule `CCN1CCN(CC(=O)c2cc(OC)c(OC)c(OC)c2)CC1`, the inhibition was 11.2% (inactive). In the case of `CC(C)Cn1c(N)c(C(=O)COC(=O)CN2C(=O)C3CC=CCC3C2=O)c(=O)n(C)c1=O` (stereo unspecified), the inhibition was 30.1% (inactive).

For `COc1ccc(-c2nc3cc([N+](=O)[O-])ccc3o2)cc1OC`, the inhibition was 20.3% (inactive). The same measure for `O=C(CSc1nc2ccccc2c(=O)n1CCCO)N1CCc2ccccc21`: 12.6% (inactive).

Take `COCC(C)NC(=O)CSc1nc2nn(-c3ccccc3)c(=O)c-2c2n1CCCCC2` (stereo unspecified): the inhibition was 2.7% (inactive). On to `COc1ccc(C(=O)NC(=S)Nc2ccc(Cl)cn2)cc1OC`, for which the inhibition was 20.4% (inactive). With `CCCN(CC(=O)Nc1ccccc1C)C(=O)c1cc(=O)[nH]c2ccccc12` the figure was 3.5% (inactive); with `CCCCCCn1c(CN2CCCCC2)nc2c1c(=O)n(C)c(=O)n2C`, -8.1% (inactive). The same measure for `COc1cc(/C=N/NC(=O)c2ccccc2)ccc1OS(=O)(=O)c1ccccc1`: 1.7% (inactive); for `CCc1cc2c(N3CCN(c4nnc(CC)s4)CC3)ncnc2s1`: 57.3% (active). Turning to `O=C(CCc1ccccc1)Nc1cccc(-c2nnc(-c3ccco3)o2)c1`, the inhibition is 15.5% (inactive). With `COCCn1c(C)cc(C2=NNC(=Nc3ccc(F)cc3)SC2)c1C` the figure was -33.4% (inactive); with `C=CCn1nc(-c2ccccc2)c2c(C)onc2c1=O`, 1.6% (inactive). With `O=C(/C=C\NCC(=O)c1ccccc1)c1ccccc1` the figure was 22.1% (inactive); with `CC(Sc1nncn1C)C(=O)Nc1cc(C(F)(F)F)ccc1N1CCOCC1` (stereo unspecified), 0.4% (inactive). For the molecule `Cc1cccc(C)c1NC(=O)Nc1ccccc1-n1ccnc1`, the inhibition was 4% (inactive). The same measure for `O=c1cc(O)c(-c2cccc(C(F)(F)F)c2)c(Cl)[nH]1`: 5.9% (inactive); for `O=C(Nc1ccn(Cc2ccc(F)cc2)n1)c1ccncc1`: 22.9% (inactive). `CN(/C(=N/S(=O)(=O)c1cccs1)c1ccccc1)c1ccc(O)cc1`: the inhibition was -3.2% (inactive). With `c1ccc(-n2ncc3c(N4CCCC4)ncnc32)cc1` the figure was 46.7% (active); with `Cc1cc(NC(=O)CN2C(=O)NC(C)(CCc3ccccc3)C2=O)no1` (stereo unspecified), -5.6% (inactive).

(Values after PubChem BioAssay AID862 (The Scripps Research Institute Molecular Screening Center, 2007).)
